Measurements as given in PubChem BioAssay AID1159580 (chemical genetic matrix, 2015).
In all, about 5,500 compounds went through this assay and about 2,000 (36%) were called active. Another 18% or so got no clear call; they are omitted. No stated cut-off is given here; in the data, active means normalized growth mostly below about 0.91 (no sharp cut-off); inconclusive means no clear call, values can overlap the other calls; inactive means mostly above about 0.92. The list shows a part of the results.

Assay: chemical genetic growth profiling, strain panel (AID 1159580);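 further: tested at 20 µM; growth read once vehicle control cultures reached saturation at 30 °C; 1 = growth at the plate median or of vehicle wells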
Settings: S. cerevisiae deletion strains, growth OD
[1] = locus YDL101C, strain DUN1, stronger effect = lower value
[2] = locus YHR030C, strain SLT2, stronger effect = lower value

Measured: normalized growth

CCOC(=O)COc1ccc2c(c1)OC(C)(C)CC2=O
inactive: locus YAL013W, strain DEP1, stronger effect = lower value 0.998 | locus YBR229C, strain ROT2, stronger effect = lower value 0.994 | locus YCL061C, strain MRC1, stronger effect = lower value 0.964 | [1] 0.993 | locus YDL134C, strain PPH21, stronger effect = lower value 1.01 | locus YDR150W, strain NUM1, stronger effect = lower value 0.872 | locus YEL061C, strain CIN8, stronger effect = lower value 1.01 | locus YGR078C, strain PAC10, stronger effect = lower value 1 | locus YGR229C, strain SMI1, stronger effect = lower value 1.01 | [2] 0.947 | locus YHR087W, strain rtc3, stronger effect = lower value 0.976 | locus YJR043C, strain POL32, stronger effect = lower value 0.994 | locus YJR075W, strain HOC1, stronger effect = lower value 0.974 | locus YLR039C, strain RIC1, stronger effect = lower value 1.05 | locus YLR058C, strain SHM2 (second series), stronger effect = lower value 1 | locus YLR085C, strain ARP6, stronger effect = lower value 0.965 | locus YLR262C, strain YPT6, stronger effect = lower value 1.02 | locus YML094W, strain GIM5, stronger effect = lower value 1.02 | locus YMR219W, strain ESC1, stronger effect = lower value 0.988 | locus YMR263W, strain SAP30, stronger effect = lower value 1.01 | locus YMR307W, strain GAS1, stronger effect = lower value 0.986 | locus YNL128W, strain TEP1, stronger effect = lower value 1.01 | locus YNL153C, strain GIM3, stronger effect = lower value 0.966 | locus YNL298W, strain CLA4 (second series), stronger effect = lower value 1.01 | locus YNL322C, strain KRE1, stronger effect = lower value 1 | locus YNR030W, strain Alg12, stronger effect = lower value 1 | locus YPL055C, strain LGE1, stronger effect = lower value 0.849 | locus YPL241C, strain CIN2, stronger effect = lower value 0.953 | locus YPR135W, strain CTF4, stronger effect = lower value 1.03

Cc1oc2c(F)c(F)c(F)c(F)c2c1C(=O)ONC(N)c1ccc(OS(=O)(=O)N(C)C)cc1 (stereo not given)
inactive: locus YAR019C, strain CDC15, stronger effect = lower value 0.958 | locus YBL105C, strain PKC1, stronger effect = lower value 0.963 | locus YBR135W, strain CKS1, stronger effect = lower value 0.971 | locus YBR136W, strain MEC1, stronger effect = lower value 0.958 | locus YBR160W, strain CDC28, stronger effect = lower value 0.976 | locus YDL017W, strain CDC7, stronger effect = lower value 0.973 | locus YDL028C, strain MPS1, stronger effect = lower value 0.959 | [1] 0.985 | locus YDL108W, strain KIN28, stronger effect = lower value 0.978 | locus YDL132W, strain cdc53, stronger effect = lower value 0.982 | locus YDL214C, strain PRR2, stronger effect = lower value 0.969 | locus YDR052C, strain DBF4, stronger effect = lower value 0.971 | locus YDR054C, strain cdc34, stronger effect = lower value 0.976 | locus YDR226W, strain ADK1, stronger effect = lower value 0.969 | locus YDR477W, strain SNF1, stronger effect = lower value 0.946 | locus YER123W, strain YCK3, stronger effect = lower value 0.926 | locus YER133W, strain GLC7, stronger effect = lower value 0.958 | locus YFL009W, strain cdc4, stronger effect = lower value 0.962 | locus YFL029C, strain CAK1, stronger effect = lower value 0.958 | locus YFR003C, strain YPI1, stronger effect = lower value 0.968 | locus YFR019W, strain FAB1, stronger effect = lower value 0.937 | locus YFR028C, strain CDC14, stronger effect = lower value 0.963 | locus YGR040W, strain KSS1, stronger effect = lower value 0.949 | locus YGR052W, strain FMP48, stronger effect = lower value 1.03 | locus YGR092W, strain DBF2, stronger effect = lower value 0.989 | [2] 0.937 | locus YHR079C, strain IRE1, stronger effect = lower value 0.981 | locus YHR082C, strain KSP1, stronger effect = lower value 1.02 | locus YHR205W, strain SCH9, stronger effect = lower value 0.926 | locus YIL147C, strain SLN1, stronger effect = lower value 0.96 | locus YJL095W, strain BCK1, stronger effect = lower value 0.983 | locus YJL128C, strain PBS2, stronger effect = lower value 0.972 | locus YJL157C, strain FAR1, stronger effect = lower value 0.963 | locus YJR016C, strain ILV3, stronger effect = lower value 0.972 | locus YJR066W, strain TOR1 (second series), stronger effect = lower value 0.918 | locus YJR066W, strain TOR1, stronger effect = lower value 0.985 | locus YKL048C, strain ELM1, stronger effect = lower value 0.981 | locus YKL067W, strain YNK1, stronger effect = lower value 0.975 | locus YKL101W, strain HSL1, stronger effect = lower value 0.966 | locus YKL193C, strain SDS22, stronger effect = lower value 0.969 | locus YKL203C, strain TOR2, stronger effect = lower value 0.99 | locus YLR113W, strain HOG1, stronger effect = lower value 0.966 | locus YLR133W, strain CKI1, stronger effect = lower value 0.96 | locus YLR403W, strain SFP1, stronger effect = lower value 0.921 | locus YML070W, strain DAK1, stronger effect = lower value 0.955 | locus YMR001C, strain CDC5, stronger effect = lower value 0.963 | locus YMR205C, strain PFK2 (second series), stronger effect = lower value 0.975 | locus YMR277W, strain FCP1, stronger effect = lower value 0.964 | locus YNL006W, strain LST8, stronger effect = lower value 0.97 | locus YNL020C, strain ARK1, stronger effect = lower value 0.982 | locus YNL161W, strain CBK1, stronger effect = lower value 0.971 | locus YNL183C, strain NPR1, stronger effect = lower value 0.964 | locus YNL207W, strain RIO2, stronger effect = lower value 0.967 | locus YNL222W, strain SSU72, stronger effect = lower value 0.976 | locus YNL307C, strain MCK1 (second series), stronger effect = lower value 0.952 | locus YOL078W, strain AVO1, stronger effect = lower value 0.963 | locus YOL136C, strain PFK27, stronger effect = lower value 0.952 | locus YOR061W, strain CKA2, stronger effect = lower value 0.951 | locus YOR119C, strain RIO1, stronger effect = lower value 0.97 | locus YOR231W, strain MKK1, stronger effect = lower value 0.986 | locus YOR329C, strain SCD5, stronger effect = lower value 0.972 | locus YPL031C, strain PHO85, stronger effect = lower value 0.94 | locus YPL153C, strain RAD53, stronger effect = lower value 0.946 | locus YPL204W, strain HRR25, stronger effect = lower value 0.963 | locus YPL209C, strain IPL1, stronger effect = lower value 0.974 | locus YPL256C, strain CLN2, stronger effect = lower value 0.959 | locus YPR025C, strain CCL1, stronger effect = lower value 0.968 | locus YPR106W, strain ISR1, stronger effect = lower value 0.986 | locus YPR111W, strain DBF20, stronger effect = lower value 0.98 | strain NNK1, stronger effect = lower value 0.993 | strain TSCII, stronger effect = lower value 0.967
